# How the values were obtained:
# Conditions in all cases: concentration: 1 μM, replicates: in singlicate; n = 1
# CAMKK1 = tested on: CAMKK1
# CAMKK2 = tested on: CAMKK2
# CASK = tested on: CASK
# CDC2L1 = tested on: T1, CDC2L1
# T1 construct: gene CDK11B
# CDC2L2 = tested on: CDC2L2
# CDC2L5 = tested on: T2, CDC2L5
# T2 construct: gene CDK13
# CDK11 = tested on: T3, CDK11
# T3 construct: gene CDK19
# CDK2 = tested on: CDK2
# CDK3 = tested on: CDK3
# CDK4-cyclinD1 = tested on: CDK4-cyclinD1
# CDK4-cyclinD3 = tested on: CDK4-cyclinD3
# CDK4 = tested on: CDK4
# CDK5 = tested on: CDK5
# CDK7 = tested on: CDK7
# CDK8 = tested on: CDK8
# CDK9 = tested on: CDK9
# CDKL1 = tested on: CDKL1
# CDKL2 = tested on: CDKL2
# CDKL3 = tested on: CDKL3
# CDKL5 = tested on: CDKL5
# 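Further: KINOMEscan kinase panel screen.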
SMILES,%Inh (CAMKK1),%Inh (CAMKK2),%Inh (CASK),%Inh (CDC2L1),%Inh (CDC2L2),%Inh (CDC2L5),%Inh (CDK11),%Inh (CDK2),%Inh (CDK3),%Inh (CDK4-cyclinD1),%Inh (CDK4-cyclinD3),%Inh (CDK4),%Inh (CDK5),%Inh (CDK7),%Inh (CDK8),%Inh (CDK9),%Inh (CDKL1),%Inh (CDKL2),%Inh (CDKL3),%Inh (CDKL5)
COCCNC(=O)c1ccc(-c2cc(C(=O)NC3CC3)cc(F)c2C)cc1 [GW868318],3%,16%,16%,3%,15%,33%,6%,12%,11%,24%,0%,21%,11%,25%,0%,0%,19%,28%,27%,26%
COc1ccc(CNC(=O)NC2CCN(c3ccnc(Nc4ccc(OC)cc4)n3)C2)cc1 (centres unmarked) [GSK1379727],0%,4%,16%,0%,8%,0%,1%,0%,13%,18%,0%,48%,0%,0%,42%,0%,4%,21%,0%,0%
O=c1cc(N2CCOCC2)nc2n(Cc3cccc(F)c3)ccn12 [GSK2297430],25%,3%,0%,3%,6%,0%,0%,7%,1%,0%,0%,19%,0%,0%,26%,0%,0%,0%,0%,0%
Cc1c(Cn2c(C)nn3c(=O)cc(N4CCOC(C)C4)nc23)cccc1C(F)(F)F (centres unmarked) [GSK2344444],0%,0%,0%,0%,0%,0%,0%,0%,4%,0%,0%,25%,0%,0%,0%,2%,0%,4%,0%,0%
O=C(NOCC1CC1)c1ccc(F)c(F)c1Nc1ccc(I)cc1Cl,0%,0%,3%,0%,0%,0%,12%,0%,0%,0%,0%,0%,5%,0%,0%,0%,0%,0%,20%,0%
Cc1cccc(-c2nc(-c3ccc(S(C)(=O)=O)cc3)sc2-c2ccncc2)c1,4%,5%,0%,0%,0%,9%,0%,14%,3%,0%,19%,0%,12%,25%,9%,0%,0%,4%,0%,7%
O=c1cc(N2CCOCC2)nc2n(Cc3cccc4ccccc34)ccn12 [GSK2333389],0%,0%,0%,0%,0%,0%,0%,12%,0%,0%,0%,0%,0%,0%,13%,1%,0%,4%,0%,0%
N#Cc1c(N2CCOCC2)sc(-c2ccn[nH]2)c1-c1ccc(Cl)cc1,0%,0%,0%,0%,11%,0%,7%,0%,5%,31%,2%,29%,15%,43%,0%,0%,0%,0%,0%,0%
COc1ccc(Nc2ncc(C#N)c(Nc3ccccc3C(N)=O)n2)cc1N1CCN(C)CC1.Cl [GSK1558669],96.9%,98.5%,75%,0%,1%,69%,0%,96.3%,90%,94.8%,90%,93.9%,99.7%,99.8%,0%,72%,89%,94.7%,0%,29%
COc1ccc(COc2cc(-n3cnc4ccccc43)sc2C(N)=O)cc1 [GSK1024304],4%,13%,0%,0%,0%,0%,22%,0%,9%,0%,0%,40%,0%,0%,29%,0%,7%,18%,0%,0%

# — article PMC5540273 (PLoS ONE, 2017)
